Assay results published in PubChem BioAssay (Tox21).
“And” between values parts separate entries of the source, which are not always exact repeats. Identical values can stand only once. Records with an inconclusive call do not appear. The source made the active and inactive calls. Unless noted, calls come from the whole dose curve; as a rule, active = well fitted curve in the direction sought with a large enough effect in the repeat runs; inconclusive = weak or mixed curves; inactive = no such curve, though single readings can be large; an effect the other way counts as inactive or inconclusive.

Key:
[1] = qHTS assay to identify small molecule antagonists of the estrogen related receptor (ERR) signaling pathway from Tox21 library - cell viability counter screen (AID 1224834); note: nearly all actives have a fitted effect of over 30% in size
Outline: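 Fluorescence from CellTiter-Fluor gives the viability read-out, taken 30 min after reagent addition. Before that, ERR cells seeded 6 h earlier were incubated with compounds for 17.5 h at 37 C.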

[2] = target: Luciferin 4-monooxygenase (Photinus pyralis) (UniProt P08659); assay: qHTS assay to identify small molecule inhibitors of firefly luciferase (AID 1224835); note: nearly all actives have a fitted effect of over 25% in size
Outline: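 Inhibition of purified Photinus luciferase is measured by luminescence. Substrate levels (D-luciferin, ATP) sit at their KM values. Each compound is tested in a concentration series.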

[3] = qHTS assay to identify small molecule agonists of the constitutive androstane receptor (CAR) signaling pathway - cell viability counter screen (AID 1224836); note: nearly all actives have a fitted effect of over 45% in size
Outline: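 HepG2-CYP2B6-hCAR, 2500 cells/well, 4 h pre-incubation; cpd 15 conc + PK11195 0.75 uM final; 23 h, 37 C/5% CO2; CellTiter-Fluor, fluorescence.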

[4] = qHTS assay to identify small molecule antagonists of the constitutive androstane receptor (CAR) signaling pathway - cell viability counter screen (AID 1224837); note: nearly all actives have a fitted effect of over 45% in size
Outline: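 HepG2-CYP2B6-hCAR cells, 2500/well, 4 hr pre-incubation; compound titration, 15 conc.; CITCO 50 nM final; 23 hr, 37 C/5% CO2; CellTiter-Fluor, fluorescence intensity.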

[5] = target: Nuclear receptor subfamily 1 group I member 3 (Homo sapiens) (UniProt Q14994); assay: qHTS assay to identify small molecule antagonists of the constitutive androstane receptor (CAR) signaling pathway (AID 1224838);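 note: HepG2 cells stably expressing hCAR with CYP2B6 luciferase reporter stimulated by CITCO; nearly all actives have a fitted effect of over 40% in size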
Outline: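 HepG2-CYP2B6-hCAR cells; 4 h pre-incubation; cpd (15 conc) + CITCO 50 nM final; 24 h, 37 C/5% CO2; ONE-Glo, luminescence.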

[6] = target: Nuclear receptor subfamily 1 group I member 3 (Homo sapiens) (UniProt Q14994); assay: qHTS assay to identify small molecule agonists of the constitutive androstane receptor (CAR) signaling pathway (AID 1224839);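 note: HepG2 cells stably carrying human CAR and a CYP2B6 luciferase reporter; nearly all actives have a fitted effect of over 15% in size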
Outline: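 HepG2-CYP2B6-hCAR cells, 2500/well, 4 h pre-incubation; compounds 15 conc.; PK11195 0.75 uM final; 24 h, 37 C/5% CO2; ONE-Glo luciferase read.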

[7] = qHTS assay to identify small molecule antagonists of the estrogen related receptor signaling pathway with the pleiotropic PPARgamma coactivator (PGC) from Tox21 10K library - cell viability counter screen (AID 1224840; active = well fitted cell-killing curve with a large enough effect in the repeat runs, not every such curve was filed as active; note: nearly all actives have a fitted effect of over 40% in size)
Outline: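 PGC/ERR cells, 2,000/well; 6 h pre-incubation 37 C/5% CO2; cpd in DMSO via pin tool; 17.5 h 37 C; CellTiter-Fluor, 30 min; fluorescence.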

[8] = target: Thyrotropin receptor (Homo sapiens) (UniProt P16473); assay: qHTS assay to identify small molecule agonists of the thyroid stimulating hormone receptor (TSHR) signaling pathway (AID 1224843; calls by dose curve; note: nearly all actives have a fitted effect of over 45% in size)
Outline: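 HEK293 cells stably bearing the thyrotropin receptor were plated at 800 cells/well and challenged with compound (30 min, RT). Accumulated cAMP was quantified via cAMP-d2 competing for cryptate-tagged antibody.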

[9] = qHTS assay to identify small molecule agonists of the hypoxia (HIF-1) signaling pathway - cell viability counter screen (AID 1224844; calls by dose curve; note: nearly all actives have a fitted effect of over 50% in size)
Outline: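 ME-180 HRE-bla cells, 2,000/well, 0.5% dialyzed FBS; 5 hr settle, 17 hr compound at 37C/5% CO2; CCF4-AM reporter read first, then CellTiter-Glo luminescence after 30 min RT.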

[10] = qHTS assay to identify small molecule agonists of H2AX (AID 1224845; active = well fitted activation curve with a large enough effect in the signal ratio in the repeat runs, not every such curve was filed as active; the % refers to the signal ratio)
Outline: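 Phospho-H2AX Ser139 measured by HTRF (ex 320 nm; em 665 and 620 nm) after 24 hr antibody incubation. Compounds, 15 concentrations, 0.76% DMSO, were applied to CHO-K1 cells for 3hr at 37C before lysis.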

[11] = qHTS assay to identify small molecule agonists of the hypoxia (HIF-1) signaling pathway (AID 1224846; active = well fitted activation curve with a large enough effect in the signal ratio in the repeat runs, not every such curve was filed as active; the % refers to the signal ratio)
Outline: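 Cell line: CellSensor HRE-bla ME-180; 2,000 cells/well; 0.5% dialyzed FBS; 5 h preincubation; DMSO compound pin transfer; 17 h, 37C, 5% CO2; CCF4-AM added; bla FRET signal scored for activation.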

[12] = qHTS assay to identify small molecule agonists of H2AX - cell viability counter screen (AID 1224847; calls by dose curve;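 note: wild-type CHO-K1 cells; top concentration of the series differs between compounds; nearly all actives have a fitted effect of over 30% in size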)
Outline: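 Cells plated first: CHO-K1, 1000 per well in 10% FBS medium, incubated overnight at 37C. Then 15-point compound titration added (final DMSO 0.76%) for 3 hr. Finally CellTiter-Glo added and luminescence read.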

[13] = qHTS RealTime-Glo MT Cell Viability Assay in HepG2 cells - 24 hour (AID 1224867); note: nearly all actives have a fitted effect of over 50% in size
Outline: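 HepG2 cells were seeded at 600 cells/well together with NanoLuc luciferase and a cell-permeant prosubstrate, preincubated 5 h at 37 C/5% CO2, then pin-dosed with compounds in DMSO. Nonlytic luminescence from viable cells was read at each time point.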

[14] = qHTS RealTime-Glo MT Cell Viability Assay in HEK293 cells - 32 hour (AID 1224868); note: top concentration of the series differs between compounds; nearly all actives have a fitted effect of over 50% in size
Outline: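 HEK293 cells were seeded at 600 cells/well together with NanoLuc luciferase and cell-permeant prosubstrate, preincubated 5 h at 37 C/5% CO2, then given compound in DMSO by pintool. Luminescence from viable-cell prosubstrate reduction was read repeatedly over 40 h.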

[15] = A CellTox Green Cytotoxicity Assay to monitor cytotoxicity in HEK293 cells - 0 hour (AID 1224869); note: nearly all actives have a fitted effect of over 50% in size
Outline: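 Nonlytic real-time cytotoxicity: HEK293 + CellTox Green reagent plated, 5 h preincubation, pintool compound addition (23 nL in DMSO), 37 C for 40 h, fluorescence measured at successive time points.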

[16] = qHTS RealTime-Glo MT Cell Viability Assay in HepG2 cells - 40 hour (AID 1224870); note: nearly all actives have a fitted effect of over 50% in size
Outline: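 Real-time viability: cells seeded at 600 per well together with NanoLuc and cell-permeant prosubstrate, compounds added after 5 h incubation. Luminescence tracked at 0, 8, 16, 24, 32 and 40 h of exposure.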

[17] = qHTS assay to identify small molecule antagonists of the estrogen related receptor signaling pathway with the pleiotropic PPARgamma coactivator (PGC) from Tox21 10K library (AID 1224841; call rule not given here)
Outline: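 PGC/ERR cell line, 2,000 cells/well; 6 h pre-incubation 37 C/5% CO2; compounds (DMSO) pinned in; 18 h, 37 C; One-Glo, 30 min RT; luminescence.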

[18] = qHTS assay to identify small molecule agonists of the estrogen related receptor signaling pathway with the pleiotropic PPARgamma coactivator (PGC) from Tox21 10K library (AID 1224842); note: nearly all actives have a fitted effect of over 15% in size
Outline: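 Luminescence from One-Glo (30 min, room temperature) measured after PGC/ERR cells had 18 h at 37 C with pinned compound (23 nL in DMSO). Cells had been seeded at 2,000 per well and pre-incubated 6 h.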

[19] = qHTS assay to identify small molecule antagonists of the estrogen related receptor (ERR) signaling pathway from Tox21 library (AID 1224848); note: nearly all actives have a fitted effect of over 50% in size
Outline: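 Reading was by luminescence 30 min after ONE-Glo addition. Before that, ERR cells at 2,000 per well had rested 6 h at 37 C/5% CO2 and then received pin-tooled compounds in DMSO for 18 h at 37 C.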

[20] = qHTS assay to identify small molecule agonists of the estrogen related receptor (ERR) signaling pathway from Tox21 library (AID 1224849; calls by dose curve; note: nearly all actives have a fitted effect of over 15% in size); conditions: ERR reporter cell line, ONE-Glo luciferase, 18 h
Outline: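 ERR cells, 6 h pre-incubation 37 C/5% CO2; cpd in DMSO pinned; 18 h 37 C; ONE-Glo added, 30 min RT; luminescence read. Agonist mode, qHTS.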
% is set by controls: 0 for no effect and ±100 for the full control effect.

Chain of Luciferin 4-monooxygenase (Photinus pyralis) (P08659 whole entry, looked up): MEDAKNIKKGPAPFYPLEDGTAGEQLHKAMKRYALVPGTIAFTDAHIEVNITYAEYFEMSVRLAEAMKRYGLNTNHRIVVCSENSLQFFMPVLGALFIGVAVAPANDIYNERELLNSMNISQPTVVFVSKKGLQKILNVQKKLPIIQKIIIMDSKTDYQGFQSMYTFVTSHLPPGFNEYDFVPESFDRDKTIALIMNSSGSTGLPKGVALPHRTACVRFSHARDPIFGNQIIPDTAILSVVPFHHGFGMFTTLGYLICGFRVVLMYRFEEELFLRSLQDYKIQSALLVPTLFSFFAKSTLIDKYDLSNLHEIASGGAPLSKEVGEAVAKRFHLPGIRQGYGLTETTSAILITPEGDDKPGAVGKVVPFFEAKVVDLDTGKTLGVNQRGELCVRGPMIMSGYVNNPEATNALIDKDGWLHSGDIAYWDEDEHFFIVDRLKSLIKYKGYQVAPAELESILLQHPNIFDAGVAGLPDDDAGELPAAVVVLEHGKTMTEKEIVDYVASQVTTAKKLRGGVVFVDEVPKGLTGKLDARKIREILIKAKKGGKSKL
Chain of Thyrotropin receptor (Homo sapiens) (P16473 whole entry, looked up): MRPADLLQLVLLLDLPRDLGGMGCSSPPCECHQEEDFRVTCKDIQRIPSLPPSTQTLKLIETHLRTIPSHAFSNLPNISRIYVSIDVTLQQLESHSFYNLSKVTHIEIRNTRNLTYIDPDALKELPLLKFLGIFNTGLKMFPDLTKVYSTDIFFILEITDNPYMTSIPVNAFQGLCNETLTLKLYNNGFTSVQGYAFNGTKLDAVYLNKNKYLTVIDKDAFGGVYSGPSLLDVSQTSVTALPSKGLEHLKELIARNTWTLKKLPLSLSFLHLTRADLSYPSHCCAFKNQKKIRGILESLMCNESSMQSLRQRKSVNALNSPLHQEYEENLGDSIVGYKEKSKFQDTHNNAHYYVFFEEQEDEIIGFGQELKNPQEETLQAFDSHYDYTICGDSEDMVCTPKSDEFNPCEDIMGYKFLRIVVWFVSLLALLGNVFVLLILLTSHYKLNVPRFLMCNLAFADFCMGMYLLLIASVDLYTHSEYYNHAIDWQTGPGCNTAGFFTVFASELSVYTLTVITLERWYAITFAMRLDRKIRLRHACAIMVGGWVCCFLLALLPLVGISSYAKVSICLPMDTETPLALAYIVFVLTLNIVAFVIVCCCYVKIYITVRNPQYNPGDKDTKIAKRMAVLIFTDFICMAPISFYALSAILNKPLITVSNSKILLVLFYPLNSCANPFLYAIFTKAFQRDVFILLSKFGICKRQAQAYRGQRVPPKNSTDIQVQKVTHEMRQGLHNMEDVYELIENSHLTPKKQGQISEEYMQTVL
Chain of Nuclear receptor subfamily 1 group I member 3 (Homo sapiens) (Q14994 whole entry, looked up): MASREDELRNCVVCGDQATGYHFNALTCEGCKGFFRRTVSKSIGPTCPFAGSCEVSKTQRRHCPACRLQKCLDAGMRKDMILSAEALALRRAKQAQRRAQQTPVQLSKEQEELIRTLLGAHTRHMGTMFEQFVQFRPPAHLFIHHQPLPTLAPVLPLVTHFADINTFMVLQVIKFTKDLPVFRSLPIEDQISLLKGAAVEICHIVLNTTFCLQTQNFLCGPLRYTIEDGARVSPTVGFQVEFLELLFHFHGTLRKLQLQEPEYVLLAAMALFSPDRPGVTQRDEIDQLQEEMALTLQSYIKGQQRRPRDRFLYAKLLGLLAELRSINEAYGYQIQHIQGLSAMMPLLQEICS

NC(=O)c1ccc([N+](=O)[O-])cc1Cl
inactive: Potency [1] | Potency [2] | Potency [3] | Potency [4] | Potency [5] | Potency [6] | Potency [7] | Potency [8] | Potency [9] | Potency [10] | outcome [11] | Potency [12] | outcome [13] | Potency [14] | Potency [15] | outcome [16]

CC1(C)O[C@@H]2[C@@H](CO[C@@]3(COS(N)(=O)=O)OC(C)(C)O[C@@H]23)O1
inactive: Potency [1] | Potency [2] | Potency [3] | Potency [4] | Potency [5] | Potency [6] | Potency [7] | Potency [17] | Potency [18] | Potency [9] | Potency [10] | outcome [11] | Potency [12] | Potency [19] | activity change, positive = activation ([20]; at 42.5 µM (top of the series)) 1.2% | activity change, positive = activation ([20]; at 92.4 µM (top of the series)) -14.9% | outcome [13] | Potency [14] | Potency [15] | outcome [16]

Cc1cccc2ccccc12
inactive: Potency [1] | Potency [2] | Potency [3] | Potency [4] | Potency [5] | Potency [6] | Potency [7] | Potency [17] | Potency [18] | Potency [8] | Potency [9] | outcome [11] | Potency [12] | Potency [19] | activity change, positive = activation ([20]; at 92.4 µM (top of the series)) -5.59% and 0.133% | outcome [13] | Potency [14] | Potency [15]

O=c1cc[nH]c(=O)[nH]1
inactive: Potency [1] | Potency [2] | Potency [3] | Potency [4] | Potency [5] | Potency [6] | Potency [7] | Potency [17] | Potency [18] | Potency [8] | Potency [9] | Potency [10] | outcome [11] | Potency [12] | Potency [19] | activity change, positive = activation ([20]; at 42.5 µM (top of the series)) 5.28% | activity change, positive = activation ([20]; at 92.4 µM (top of the series)) 0.687% | outcome [13] | Potency [14] | Potency [15] | outcome [16]

C=C(C)OC(C)=O
inactive: Potency [1] | Potency [2] | Potency [3] | Potency [4] | Potency [5] | Potency [6] | Potency [7] | Potency [17] | Potency [18] | Potency [8] | Potency [9] | Potency [10] | outcome [11] | Potency [12] | Potency [19] | activity change, positive = activation ([20]; at 92.4 µM (top of the series)) 4.28% and 3.36% | outcome [13] | Potency [14] | Potency [15] | outcome [16]

CCCCCCCC(=O)OCC(O)CO (configuration not stated)
inactive: Potency [1] | Potency [2] | Potency [3] | Potency [4] | Potency [5] | Potency [6] | Potency [7] | Potency [17] | Potency [18] | Potency [9] | outcome [11] | Potency [12] | Potency [19] | activity change, positive = activation ([20]; at 92.4 µM (top of the series)) 1.37% | outcome [13] | Potency [14] | Potency [15]
